This note sets out measurements from the supplement of paper PMC10849652.

The full data set covers some 8,800 targets. This sample favours those with a hit. About 0.5% of all pairs of compound and target were hits. Values without a mark were called inactive.

UniProt Q96NW4, sequence (Q96NW4 whole entry, looked up): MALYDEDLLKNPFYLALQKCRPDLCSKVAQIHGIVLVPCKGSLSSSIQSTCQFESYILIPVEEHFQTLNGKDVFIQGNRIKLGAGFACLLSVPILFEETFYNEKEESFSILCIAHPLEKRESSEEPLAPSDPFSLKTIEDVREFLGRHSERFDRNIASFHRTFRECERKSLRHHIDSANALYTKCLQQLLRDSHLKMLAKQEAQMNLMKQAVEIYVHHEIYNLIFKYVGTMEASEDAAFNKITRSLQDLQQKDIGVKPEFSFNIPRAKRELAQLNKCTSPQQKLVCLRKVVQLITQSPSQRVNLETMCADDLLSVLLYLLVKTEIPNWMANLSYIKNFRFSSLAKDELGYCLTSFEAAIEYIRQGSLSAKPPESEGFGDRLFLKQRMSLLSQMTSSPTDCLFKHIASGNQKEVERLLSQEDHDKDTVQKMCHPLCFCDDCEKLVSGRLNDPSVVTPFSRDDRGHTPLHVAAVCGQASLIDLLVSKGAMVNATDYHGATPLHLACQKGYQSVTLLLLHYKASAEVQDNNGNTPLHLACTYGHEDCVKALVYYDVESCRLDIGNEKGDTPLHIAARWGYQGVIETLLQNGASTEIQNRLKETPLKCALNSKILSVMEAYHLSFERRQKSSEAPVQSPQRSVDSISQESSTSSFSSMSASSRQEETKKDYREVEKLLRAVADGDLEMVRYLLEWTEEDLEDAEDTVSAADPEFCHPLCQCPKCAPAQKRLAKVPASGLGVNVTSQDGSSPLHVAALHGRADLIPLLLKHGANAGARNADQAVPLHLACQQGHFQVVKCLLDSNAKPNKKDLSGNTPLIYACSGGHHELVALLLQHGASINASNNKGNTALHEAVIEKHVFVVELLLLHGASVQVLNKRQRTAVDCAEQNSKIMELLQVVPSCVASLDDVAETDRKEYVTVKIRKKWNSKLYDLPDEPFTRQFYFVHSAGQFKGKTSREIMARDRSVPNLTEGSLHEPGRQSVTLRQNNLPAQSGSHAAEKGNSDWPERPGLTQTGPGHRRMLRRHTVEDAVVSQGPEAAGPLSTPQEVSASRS
UniProt Q8N302, sequence (Q8N302 whole entry, looked up): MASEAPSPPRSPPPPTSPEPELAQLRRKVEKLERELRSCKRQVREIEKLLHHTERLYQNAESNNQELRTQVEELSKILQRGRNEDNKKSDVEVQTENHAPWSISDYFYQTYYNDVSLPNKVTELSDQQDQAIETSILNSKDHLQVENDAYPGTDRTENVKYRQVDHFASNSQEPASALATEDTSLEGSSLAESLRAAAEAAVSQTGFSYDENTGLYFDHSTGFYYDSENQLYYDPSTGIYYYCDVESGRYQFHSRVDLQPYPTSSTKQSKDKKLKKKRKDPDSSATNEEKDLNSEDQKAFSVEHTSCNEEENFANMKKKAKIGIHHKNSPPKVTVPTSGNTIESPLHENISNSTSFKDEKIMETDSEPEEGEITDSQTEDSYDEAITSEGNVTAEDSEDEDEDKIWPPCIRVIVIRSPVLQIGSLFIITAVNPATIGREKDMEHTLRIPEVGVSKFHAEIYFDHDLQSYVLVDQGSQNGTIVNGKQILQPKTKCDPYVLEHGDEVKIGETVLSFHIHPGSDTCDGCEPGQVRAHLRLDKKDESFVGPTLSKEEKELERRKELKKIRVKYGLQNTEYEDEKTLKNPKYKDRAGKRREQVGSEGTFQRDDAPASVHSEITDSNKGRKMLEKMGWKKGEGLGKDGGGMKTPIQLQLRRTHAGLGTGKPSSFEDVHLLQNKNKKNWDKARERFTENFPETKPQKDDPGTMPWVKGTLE
UniProt Q9NXU5, sequence (Q9NXU5 whole entry, looked up): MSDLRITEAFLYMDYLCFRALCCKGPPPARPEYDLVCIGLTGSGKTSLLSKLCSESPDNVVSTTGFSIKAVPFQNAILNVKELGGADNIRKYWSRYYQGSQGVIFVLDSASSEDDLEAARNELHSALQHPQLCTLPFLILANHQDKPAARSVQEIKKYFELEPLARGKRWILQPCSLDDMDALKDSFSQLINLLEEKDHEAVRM
UniProt P31749, sequence (P31749 whole entry, looked up): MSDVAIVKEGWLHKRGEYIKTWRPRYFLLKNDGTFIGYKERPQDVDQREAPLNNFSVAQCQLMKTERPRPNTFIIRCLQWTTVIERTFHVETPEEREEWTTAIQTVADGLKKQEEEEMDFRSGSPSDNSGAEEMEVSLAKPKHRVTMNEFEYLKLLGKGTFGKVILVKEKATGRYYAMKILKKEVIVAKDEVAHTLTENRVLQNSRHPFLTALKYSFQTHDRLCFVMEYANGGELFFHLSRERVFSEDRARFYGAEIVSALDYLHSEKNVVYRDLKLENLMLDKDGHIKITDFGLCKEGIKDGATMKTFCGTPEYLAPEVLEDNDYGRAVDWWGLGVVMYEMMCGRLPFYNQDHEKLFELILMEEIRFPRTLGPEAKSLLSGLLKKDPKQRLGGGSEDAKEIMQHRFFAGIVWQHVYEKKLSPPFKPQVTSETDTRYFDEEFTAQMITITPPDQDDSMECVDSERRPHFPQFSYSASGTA
UniProt Q9UNA0, sequence (Q9UNA0 whole entry, looked up): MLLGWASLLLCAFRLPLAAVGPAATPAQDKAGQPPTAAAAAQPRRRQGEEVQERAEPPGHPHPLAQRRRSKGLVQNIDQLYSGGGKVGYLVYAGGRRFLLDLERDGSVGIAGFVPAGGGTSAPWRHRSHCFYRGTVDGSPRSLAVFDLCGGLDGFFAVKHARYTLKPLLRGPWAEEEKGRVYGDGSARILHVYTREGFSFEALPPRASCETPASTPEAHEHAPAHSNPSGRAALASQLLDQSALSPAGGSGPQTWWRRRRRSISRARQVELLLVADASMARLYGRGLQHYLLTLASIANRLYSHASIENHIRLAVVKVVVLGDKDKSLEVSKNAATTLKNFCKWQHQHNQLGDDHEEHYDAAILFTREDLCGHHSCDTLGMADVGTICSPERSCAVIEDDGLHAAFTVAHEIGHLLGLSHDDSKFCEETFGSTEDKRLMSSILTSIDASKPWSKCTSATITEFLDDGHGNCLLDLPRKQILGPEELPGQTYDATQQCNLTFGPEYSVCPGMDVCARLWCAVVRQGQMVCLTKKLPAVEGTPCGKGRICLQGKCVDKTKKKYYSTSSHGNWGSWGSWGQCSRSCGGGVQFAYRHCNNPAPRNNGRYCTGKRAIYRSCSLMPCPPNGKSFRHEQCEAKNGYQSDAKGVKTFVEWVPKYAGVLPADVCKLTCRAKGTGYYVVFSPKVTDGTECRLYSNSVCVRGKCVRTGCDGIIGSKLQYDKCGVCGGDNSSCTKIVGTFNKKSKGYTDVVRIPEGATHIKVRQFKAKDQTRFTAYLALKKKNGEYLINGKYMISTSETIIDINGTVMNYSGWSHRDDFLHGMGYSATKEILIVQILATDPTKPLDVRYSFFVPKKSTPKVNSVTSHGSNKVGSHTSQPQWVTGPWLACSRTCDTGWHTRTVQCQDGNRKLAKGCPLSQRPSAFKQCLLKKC
UniProt P35611, sequence (P35611 whole entry, looked up): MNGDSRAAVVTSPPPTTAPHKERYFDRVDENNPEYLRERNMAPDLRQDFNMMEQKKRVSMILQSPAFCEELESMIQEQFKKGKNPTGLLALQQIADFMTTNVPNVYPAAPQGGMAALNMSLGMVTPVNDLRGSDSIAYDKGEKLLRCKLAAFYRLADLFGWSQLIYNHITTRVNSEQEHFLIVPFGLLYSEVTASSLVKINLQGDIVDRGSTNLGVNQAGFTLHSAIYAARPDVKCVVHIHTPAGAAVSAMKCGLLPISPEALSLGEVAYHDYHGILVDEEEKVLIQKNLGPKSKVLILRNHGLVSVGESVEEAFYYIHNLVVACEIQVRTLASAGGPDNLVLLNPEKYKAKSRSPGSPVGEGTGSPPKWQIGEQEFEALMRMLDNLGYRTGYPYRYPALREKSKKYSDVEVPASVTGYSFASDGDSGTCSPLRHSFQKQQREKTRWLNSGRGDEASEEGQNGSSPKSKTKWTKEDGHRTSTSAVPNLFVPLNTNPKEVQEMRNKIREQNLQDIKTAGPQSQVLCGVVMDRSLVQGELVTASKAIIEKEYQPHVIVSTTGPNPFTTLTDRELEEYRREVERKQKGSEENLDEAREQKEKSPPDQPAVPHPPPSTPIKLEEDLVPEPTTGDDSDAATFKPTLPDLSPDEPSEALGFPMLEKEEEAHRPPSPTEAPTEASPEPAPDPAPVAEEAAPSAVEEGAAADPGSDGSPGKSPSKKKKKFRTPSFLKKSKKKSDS
UniProt O95870, sequence (O95870 whole entry, looked up): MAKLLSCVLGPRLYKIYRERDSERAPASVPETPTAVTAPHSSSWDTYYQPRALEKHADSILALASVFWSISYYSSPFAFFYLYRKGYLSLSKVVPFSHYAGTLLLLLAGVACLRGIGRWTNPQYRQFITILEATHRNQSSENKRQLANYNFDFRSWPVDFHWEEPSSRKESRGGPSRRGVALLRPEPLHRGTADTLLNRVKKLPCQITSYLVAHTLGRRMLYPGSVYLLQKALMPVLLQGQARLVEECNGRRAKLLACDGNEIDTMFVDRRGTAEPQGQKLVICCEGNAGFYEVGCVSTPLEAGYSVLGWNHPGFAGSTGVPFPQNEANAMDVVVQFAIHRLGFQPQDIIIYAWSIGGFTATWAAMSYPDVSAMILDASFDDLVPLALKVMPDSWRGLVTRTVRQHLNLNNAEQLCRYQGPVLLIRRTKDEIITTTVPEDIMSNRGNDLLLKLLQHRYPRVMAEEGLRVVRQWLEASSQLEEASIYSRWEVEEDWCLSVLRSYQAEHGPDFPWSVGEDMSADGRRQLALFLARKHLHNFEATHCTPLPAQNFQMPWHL
UniProt Q9BTT0, sequence (Q9BTT0 whole entry, looked up): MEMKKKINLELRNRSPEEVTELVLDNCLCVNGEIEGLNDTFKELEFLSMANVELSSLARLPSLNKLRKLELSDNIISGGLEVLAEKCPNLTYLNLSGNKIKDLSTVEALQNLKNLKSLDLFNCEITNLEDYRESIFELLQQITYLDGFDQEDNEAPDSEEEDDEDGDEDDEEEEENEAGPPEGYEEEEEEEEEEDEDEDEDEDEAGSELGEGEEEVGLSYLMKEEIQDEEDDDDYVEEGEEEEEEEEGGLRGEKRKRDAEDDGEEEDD

Compound in the first experiment: C#Cc1cccc(Nc2ncnc3cc(OCCOC)c(OCCOC)cc23)c1 [erlotinib]
In words: log2 fold change, soluble protein after heating vs DMSO (PISA); higher = thermal stabilisation; K562 lysate, 10 uM; active = over 0.2 and 3.5 SD of the protein, either way, in both replicates (recomputed). In outline:
(§1)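 Soluble protein was defined as the supernatant remaining after 21,000xg for 90 min, following pooling of heated aliquots and adjustment to 0.5% NP-40 at 4°C. Before that, crude K562 extract at 1 mg/mL protein in PBS pH 7.4 with 1 mM MgCl2 was treated with 10 μM compound for 30 min and heated for 3 min across 48°C-58°C. Quantification used TMTpro 16plex LC-MS/MS with channel sums equalised, and values are log-two fold changes in thermal stability relative to solvent controls from duplicates.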
On to ADRM1 (UniProt Q16186), for which the log2 fold change was 0.007.
On the same count and under the same terms, the result for ADD1 isoform 3 (UniProt P35611) reads -0.027; that for AGGF1 (UniProt Q8N302), -0.015.
Still for that read-out and setting: the result for ANKRD40 (UniProt Q6AI12) reads 0.085; that for AIMP1 isoform 2 (UniProt Q12904), 0.044.
On the same count and under the same terms, the result for AMPD3 isoform 4 (UniProt Q01432) reads 0.
Consider AGTPBP1 (UniProt Q9UPW5), for which the log2 fold change was -0.033.
The same measure, in the same setting: then AIFM2 (UniProt Q9BRQ8), with -0.094.
The same measure, in the same setting: then ARL1 (UniProt P40616), with 0.006.
Still for that read-out and setting: the result for ACSL1 (UniProt P33121) reads 0.02; that for ACTBL2 (UniProt Q562R1), -0.037.
With ALG13 (UniProt Q9NP73), the log2 fold change was 0.022.
Take AGPS (UniProt O00116): the log2 fold change was 0.033.
Turning to ARL15 (UniProt Q9NXU5), the log2 fold change is -0.035.
The same measure, in the same setting: the result for ALDH2 (UniProt P05091) reads -0.048; that for ADAM17 (UniProt P78536), 0.021.
Same read-out and setting: then ABCF2 isoform 2 (UniProt Q9UG63), with 0.046.
Same read-out and setting: the result for AK4 (UniProt P27144) reads -0.024; that for ABCD3 (UniProt P28288), -0.1; that for ADAMTS5 (UniProt Q9UNA0), 0.027.
Turning to ABHD16A (UniProt O95870), the log2 fold change is -0.009.
Regarding AGO4 (UniProt Q9HCK5), the log2 fold change is -0.038.
With ALDH1B1 (UniProt P30837), the log2 fold change was -0.064.
Regarding ANXA5 (UniProt P08758), the log2 fold change was -0.011.
For the target ANKRD27 (UniProt Q96NW4), the log2 fold change is 0.087.
On to AMMECR1 (UniProt Q9Y4X0), for which the log2 fold change was 0.007.
Same read-out and setting: the result for AP1G2 (UniProt O75843) reads 0.052; that for ASPH (UniProt Q12797), 0.003; that for ABI1 isoform 9 (UniProt Q8IZP0), -0.014.
The same measure, in the same setting: the result for ABL2 (UniProt P42684) reads -0.046; that for AMD1 (UniProt P17707), 0.019; that for ANKRD52 (UniProt Q8NB46), 0.056.
On the same count and under the same terms, then ANP32E (UniProt Q9BTT0), with 0.006; and AKT1 (UniProt P31749), with -0.008; and ACAA1 (UniProt P09110), with 0.03.
AFF4 (UniProt Q9UHB7): the log2 fold change is -0.003.

Compound in the next experiment: C/C(=N\NC(=O)C1=CC(=CC=C1)S(=O)(=O)N2CCOCC2)/C3=C(C=CC(=C3)Cl)O
The description is as above. An outline of the steps:
as §1
Consider ADRM1 (UniProt Q16186), for which the log2 fold change is -0.006.
The same measure, in the same setting: the result for ADD1 isoform 3 (UniProt P35611) reads 0; that for AGGF1 (UniProt Q8N302), -0.056; that for ANKRD40 (UniProt Q6AI12), -0.269.
On the same count and under the same terms, the result for AIMP1 isoform 2 (UniProt Q12904) reads 0.013.
Turning to AMPD3 isoform 4 (UniProt Q01432), the log2 fold change was 0.048.
In the case of AGTPBP1 (UniProt Q9UPW5), the log2 fold change is -0.084.
The same measure, in the same setting: the result for AIFM2 (UniProt Q9BRQ8) reads 0; that for ARL1 (UniProt P40616), -0.212; that for ACSL1 (UniProt P33121), -0.104.
On to ACTBL2 (UniProt Q562R1), for which the log2 fold change was -0.163.
As for ALG13 (UniProt Q9NP73), the log2 fold change is -0.014.
On the same count and under the same terms, then AGPS (UniProt O00116), with -0.086; and ARL15 (UniProt Q9NXU5), with 0.004.
Same read-out and setting: then ALDH2 (UniProt P05091), with 0.009.
Take ADAM17 (UniProt P78536): the log2 fold change was -0.013.
Take ABCF2 isoform 2 (UniProt Q9UG63): the log2 fold change is -0.029.
Same read-out and setting: the result for AK4 (UniProt P27144) reads 0.024.
On the same count and under the same terms, then ABCD3 (UniProt P28288), with 0.556 (active); and ADAMTS5 (UniProt Q9UNA0), with 0.004; and ABHD16A (UniProt O95870), with -0.047.
Take AGO4 (UniProt Q9HCK5): the log2 fold change is -0.008.
Same read-out and setting: then ALDH1B1 (UniProt P30837), with 0.027; and ANXA5 (UniProt P08758), with -0.001; and ANKRD27 (UniProt Q96NW4), with -0.025.
For AMMECR1 (UniProt Q9Y4X0), the log2 fold change is 0.003.
The same measure, in the same setting: then AP1G2 (UniProt O75843), with 0.016; and ASPH (UniProt Q12797), with -0.028; and ABI1 isoform 9 (UniProt Q8IZP0), with -0.003.
Consider ABL2 (UniProt P42684), for which the log2 fold change is 0.068.
Consider AMD1 (UniProt P17707), for which the log2 fold change is 0.011.
Still for that read-out and setting: then ANKRD52 (UniProt Q8NB46), with -0.288; and ANP32E (UniProt Q9BTT0), with -0.006; and AKT1 (UniProt P31749), with 0.042.
Same read-out and setting: then ACAA1 (UniProt P09110), with -0.455.
Regarding AFF4 (UniProt Q9UHB7), the log2 fold change was -0.152.
